# Assay results published in PubChem BioAssay AID1671463 (Sanford-Burnham Center for Chemical Genomics, 2021).
# Hit rate of the full screen: of about 370,000 compounds, about 520 (0.14%) were called active. No stated cut-off is given here; in the data, active means activation above about 40%; inactive means the rest. The list comes from a sample in which actives are over-represented; it also holds similar structures and randomly drawn compounds.
# Molecular target: Atrial natriuretic peptide receptor 1 (Homo sapiens) (UniProt P16066)
# Test: GC-A stimulated cGMP production enhancers – HEK293 GC-A cells, cGMP TR-FRET, EC30 ANP, primary screen (AID 1671463)
# Conditions: at 10 µM, hits give high values, 0% at EC30 ANP, 100% saturating ANP
# Chain of Atrial natriuretic peptide receptor 1 (Homo sapiens) (P16066 whole entry, looked up): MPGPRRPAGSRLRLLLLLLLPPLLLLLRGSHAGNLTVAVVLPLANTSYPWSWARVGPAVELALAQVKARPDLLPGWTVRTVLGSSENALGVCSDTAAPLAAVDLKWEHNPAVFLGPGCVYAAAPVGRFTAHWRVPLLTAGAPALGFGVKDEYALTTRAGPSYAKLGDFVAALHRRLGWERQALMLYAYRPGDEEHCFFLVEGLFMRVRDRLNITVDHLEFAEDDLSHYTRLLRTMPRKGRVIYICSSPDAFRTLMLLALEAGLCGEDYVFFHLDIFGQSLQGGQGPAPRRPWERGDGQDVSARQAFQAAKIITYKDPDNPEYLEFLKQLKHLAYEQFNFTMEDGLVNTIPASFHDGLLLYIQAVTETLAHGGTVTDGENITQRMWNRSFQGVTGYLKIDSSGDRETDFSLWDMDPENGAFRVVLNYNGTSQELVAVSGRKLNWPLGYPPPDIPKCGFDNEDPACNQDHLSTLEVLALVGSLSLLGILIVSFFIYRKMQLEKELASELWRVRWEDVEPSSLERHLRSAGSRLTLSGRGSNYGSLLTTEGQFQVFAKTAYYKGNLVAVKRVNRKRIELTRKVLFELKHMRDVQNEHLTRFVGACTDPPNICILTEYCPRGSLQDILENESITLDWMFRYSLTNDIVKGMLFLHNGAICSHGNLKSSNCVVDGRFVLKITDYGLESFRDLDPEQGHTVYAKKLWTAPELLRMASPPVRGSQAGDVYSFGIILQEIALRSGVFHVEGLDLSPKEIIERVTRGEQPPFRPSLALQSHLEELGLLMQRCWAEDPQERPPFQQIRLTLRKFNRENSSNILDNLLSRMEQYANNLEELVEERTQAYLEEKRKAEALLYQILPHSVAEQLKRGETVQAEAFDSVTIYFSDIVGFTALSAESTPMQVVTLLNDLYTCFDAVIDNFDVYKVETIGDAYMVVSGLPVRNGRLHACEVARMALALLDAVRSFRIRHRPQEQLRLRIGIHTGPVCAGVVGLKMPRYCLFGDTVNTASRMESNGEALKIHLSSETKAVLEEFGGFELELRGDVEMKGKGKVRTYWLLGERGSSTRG
row,Compound,activation
1,CC1(C)CC(N(Cc2ccccc2)C(=O)Cc2ccccc2)CCO1 (stereo not given),-16.2% (inactive)
2,CC(=O)Nc1cc(-c2ccccc2N(C)C)cn2c(-c3ccc(F)c(Cl)c3)cnc12,3.6% (inactive)
3,COCc1c(C(=O)OCc2c(C)noc2C)oc2ccccc12,2.41% (inactive)
4,CCc1c(-c2ccccc2OC)ncn1CCc1ccccc1OC,-8.39% (inactive)
5,CC(C)(CNC(=O)Cc1ccc(Cl)cc1Cl)N1CCOCC1,1.34% (inactive)
6,O=C(CCC1CCCN(Cc2ccc(O)c(Cl)c2)C1)NCc1ccccc1F (stereo not given),3.25% (inactive)
7,CCOC(=O)CNc1nc(Cl)nc(Nc2ccccc2)n1,-0.38% (inactive)
8,O=C1C=C(c2ccnc3cc(Cl)ccc23)C[C@@H](c2ccc3c(c2)OCO3)C1,0.61% (inactive)
9,CCCCCn1c(SCCC(C)C)nc2c1c(=O)[nH]c(=O)n2C,1.84% (inactive)
10,O=C(Nc1ccon1)c1nc[nH]c1C(=O)NCc1ccccc1,-0.12% (inactive)
11,CC(C)C[C@H](NC(=O)[C@@H]1O[C@H]1C(=O)O)C(=O)NCCCCN=C(N)N,2.77% (inactive)
12,CCC(=O)Nc1ccc(Nc2nc(Cl)nc(Nc3ccc(NC(=O)CC)cc3)n2)cc1,41.8% (active)
13,C[C@@H](O)c1nc2ccccc2n1N,1.42% (inactive)
14,CCNC(=O)N1CCN(S(=O)(=O)c2ccc3c(c2)OCCCO3)CC1,-0.67% (inactive)
15,CC(C)Oc1ccc(S(=O)(=O)N2CCOCC2)cc1NC(=O)C1CCCC1,0% (inactive)
16,C/C(Cl)=C\Cn1c(Nc2cccc(C)c2)nc2c1c(=O)n(C)c(=O)n2C,51.1% (active)
17,COc1ccc(CCNC(=O)CSc2nc3c([nH]2)c(=O)n(C)c(=O)n3C)cc1,-1.99% (inactive)
18,Cc1ccc(S(=O)(=O)N2CCOCC2)cc1NC(=O)CSc1nnc(N)s1,-4.98% (inactive)
19,O=C(O)CCSc1nnc(-c2ccccc2)n1-c1ccccc1,4.68% (inactive)
20,CCCCOc1ccc(NC(=O)[C@@H]2CCCN2C(=O)C2CCN(S(=O)(=O)c3ccc(C)cc3)CC2)cc1,2.31% (inactive)
21,CCCC(C(=O)N1CCOCC1)N1C(=O)C2C3C=CC(C3)C2C1=O (stereo not given),2.35% (inactive)
22,O=C(/C=C/Sc1ncn[nH]1)c1ccc(Cl)cc1,64.8% (active)
23,CN(C)CCN=c1cc(-c2ccccc2)oc2ccc(Cl)cc12,1.39% (inactive)

row,Compound,activation
1,Cc1oc2cc3oc(=O)ccc3cc2c1C,-1.91% (inactive)
2,C[C@@H](Nc1nc(-c2ccccc2)nc2c1oc1ccccc12)C(=O)O,-3.4% (inactive)
3,CSCCC(Nc1ccc(S(=O)(=O)N2CCOCC2)cc1[N+](=O)[O-])C(=O)OCC(=O)N(C(C)C)C(C)C (stereo not given),3.61% (inactive)
4,COC(=O)Nc1ccc(S(=O)(=O)N2CCN(CCN3C(=O)C4C5C=CC(C5)C4C3=O)CC2)cc1 (stereo not given),-1.89% (inactive)
5,Cc1nc(-c2ccc(Cl)cc2)sc1C(=O)CBr,49.9% (active)
6,CCn1nc(C(=O)NNC(=O)C2CSC3(C)CCC(=O)N23)c2ccccc2c1=O (stereo not given),-1.32% (inactive)
7,CC(=O)c1ccc(S(=O)(=O)NC2CC(=O)N(c3ccc4c(c3)OCCO4)C2)cc1 (stereo not given),4.47% (inactive)
8,O=C(c1ccc(CS(=O)Cc2ccccc2Cl)o1)N1CCN(c2ccccc2)CC1 (stereo not given),-8.64% (inactive)
9,CC[n+]1cc(C)ccc1/C=C/c1ccc(N(C)C)cc1,-28.2% (inactive)
10,CCOc1ccc2nc(Cl)c(C3CC(c4ccccc4)=NN3C(=O)c3cccs3)cc2c1 (stereo not given),1.83% (inactive)
11,Cc1ccc(C(c2nnnn2CS(=O)(=O)c2ccc(C)cc2)N2CCC(C)CC2)cc1 (stereo not given),-0.04% (inactive)
12,COc1ccc(C#CCNCc2ccc(OC)cc2OC)cc1,-0.15% (inactive)
13,COc1ccc(NC(=O)C(CC(C)C)NC(=O)C2CCC(C)CC2)cc1 (stereo not given),-0.39% (inactive)
14,COc1ccc2cc(C(=O)O)n(CC(=O)c3ccccc3)c2c1,-0.02% (inactive)
15,CC(NC(=O)CCCC1CCCCC1)c1ccc(S(N)(=O)=O)cc1 (stereo not given),-4.53% (inactive)
16,CCOC(=O)c1cccc(NC(=O)C2CCCN(S(=O)(=O)c3cnc[nH]3)C2)c1 (stereo not given),1.55% (inactive)
17,COC(=O)CN1C(=O)[C@H]2[C@@H](C3CC3)N3C(=O)CN(Cc4ccc(-c5ccccc5)cc4)C(=O)[C@@]3(Cc3ccccc3)[C@H]2C1=O,4.81% (inactive)
18,CCC(=O)N1CCC(C)(C(=O)Nc2cc(OC)c(OC)c(OC)c2)C1 (stereo not given),0.68% (inactive)
19,O=c1c2ccccc2c(-c2ccc(Br)cc2)nn1Cc1ccccc1,1.66% (inactive)
20,COc1cc2c(cc1OC)/C(=C/C(=O)c1ccc(NC(C)=O)cc1)NCC2,6.02% (inactive)
21,CC(C)(C)C(=O)CCN1C(=O)C2(OCCO2)c2ccccc21,1.22% (inactive)
22,CC1(C)Cc2nc3sc4c(SCC(=O)NC(c5ccccc5)c5ccccc5)ncnc4c3cc2CO1,52.8% (active)
